# Assay results from PubChem BioAssay AID1053118 (Broad Institute, 2014).
# Measured potencies and affinities stand elsewhere. Active and inactive are the calls of the source.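 Rule for the calls: active = fitted half-maximal concentration for ATP signal loss at most twice the top valid dose; inconclusive = flat curve between -70 and -30%, or an invalid fit; inactive = flat within ±30%, wrong direction, or potency past limit.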
# Assay: HepG2 cell cytotoxicity, dose response, cytotoxicity control, cherry-picks, set 5 (AID 1053118)
# Details: HepG2 viability, ATP luminescence, 72 h; series mostly up to 26 µM
smiles,measurement,value
C=C1C(=O)O[C@@H]2C[C@@H](C)[C@@H]3C=CC(=O)[C@@]3(C)[C@@H](O)[C@H]12,outcome,inactive
